Rows were chosen to be rich in hits. Some 3.2% of all compounds tested hit in one or more screens of this group.
TRb-SRC2 inh: qHTS for Inhibitors of the Interaction of Thyroid Hormone Receptor and Steroid Receptor Coregulator 2; Thyroid hormone receptor beta (Homo sapiens), P10828; TRbeta-SRC2 peptide binding, fluorescence polarization; receptor liganded with 1 µM T3; Potency, µM (titrated, usually from 106 µM), for inactives: top-dose activity change, negative = inhibition, hits mostly inhibitors; 0.065% of 280,000 active; AID 1469, 2008;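 further: plate controls were bound peptide for no effect and peptide without receptor for full effect; nearly all actives have a fitted effect of over 50% in size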
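Human TRb ligand-binding domain (0.6 uM) is mixed with 20 nM Texas Red SRC2 peptide and 1 uM T3; after compound addition and 5 hr at ambient temperature, polarization is measured and normalized to unbound and bound controls.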
TR SRC2 fluor cs: Total Fluorescence Counterscreen for Inhibitors of the Interaction of Thyroid Hormone Receptor and Steroid Receptor Coregulator 2; TRb/SRC2 Texas Red total fluorescence interference; Potency, µM (titrated, usually from 106 µM), inactives show top-dose fluorescence change, negative = quenching; 0.29% of 280,000 active; active means well fitted curve in either direction with a large enough effect; inconclusive means small, poorly fitted or top-dose-only effect
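Human TRβ ligand-binding domain (0.6 uM) and Texas Red SRC2 peptide (20 nM) in Tris buffer with 1 uM T3 and 5% DMSO were incubated with pinned compound for 5 hr at ambient temperature. Total fluorescence was computed as S + 2P (555/632 nm).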
Tau fluor cs: Counterscreen qHTS for Inhibitors of Tau Fibril Formation, Fluorescence Polarization. tau K18 P301L Alexa594 fluorescence, heparin fibrillization. AID 1463, 2008. Potency, µM (doses to about 57.7 µM), for the others: top-dose activity change, negative = decrease. 0.93% of 280,000 active; further: nearly all actives have a fitted effect of over 55% in size
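Human K18 P301L tau (15 uM unlabeled plus 0.24 uM Alexa 594-labeled, final) in 100 mM sodium acetate pH 7 was mixed with compound and 20 uM heparin and incubated 6 hr at 37 C.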
Tau FP inhib: qHTS for Inhibitors of Tau Fibril Formation, Fluorescence Polarization | Microtubule-associated protein tau (Homo sapiens), P10636 | K18 P301L tau heparin fibrillization, Alexa594 FP, 6 h | Potency, µM (titrated, usually from 57.7 µM), for the others: top-dose activity, negative = inhibition, actives largely listed as inhibitors | 0.39% of 280,000 active | AID 1468, 2008; further: nearly all actives have a fitted effect of over 55% in size
Target sequence (P10636 561-689 P618L limits assumed): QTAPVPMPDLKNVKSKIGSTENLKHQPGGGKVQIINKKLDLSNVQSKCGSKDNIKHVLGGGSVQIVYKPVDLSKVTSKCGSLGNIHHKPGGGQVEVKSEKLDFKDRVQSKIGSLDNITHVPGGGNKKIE
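Read-out: fluorescence polarization of Alexa 594-labeled tau (0.24 uM), 555 nm excitation, 632 nm emission. Mixtures held 15 uM unlabeled K18 P301L, compound and 20 uM heparin, pH 7 acetate buffer, incubated 6 hr at 37 C.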
Tau fibril ThT: qHTS for Inhibitors of Tau Fibril Formation, Thioflavin T Binding; Microtubule-associated protein tau (Homo sapiens), P10636; recombinant tau K18 P301L (four-repeat tau fragment), heparin-induced fibrillization, ThT fluorescence; Potency, µM (highest dose often 57.4 µM), without a hit: top-dose activity, negative = inhibition, actives largely listed as inhibitors; 2.1% of 270,000 active; AID 1460, 2008; further: nearly all actives have a fitted effect of over 55% in size
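Tau K18 P301L fragment (15 uM unlabeled plus 0.24 uM Alexa 594-labeled) in 100 mM sodium acetate pH 7 with compound, fibrillization induced by 20 uM heparin for 6 hr at 37 C. Thioflavin T (30 uM) added, fluorescence read after 1 hr (ex 450, em 510 nm).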
GoLoco inh red: qHTS Assay for Inhibitors of RGS12 GoLoco Motif Activity (Red Fluorophore). Gai1:RGS12 GoLoco peptide FP, rhodamine, 10 min. Guanine nucleotide-binding protein G(i) subunit alpha-1 (Homo sapiens), P63096. 0.44% of 230,000 active. Potency, µM (titrated, usually from 61.6 µM), inactives show at the highest dose activity, negative = inhibition, most hits filed as inhibitors; active means well fitted inhibition curve with a large enough effect, not every such curve was filed as active; inactive means no such curve, though single readings can be large or run the other way; further: nearly all actives have a fitted effect of over 30% in size
Target sequence (P63096 whole entry, looked up): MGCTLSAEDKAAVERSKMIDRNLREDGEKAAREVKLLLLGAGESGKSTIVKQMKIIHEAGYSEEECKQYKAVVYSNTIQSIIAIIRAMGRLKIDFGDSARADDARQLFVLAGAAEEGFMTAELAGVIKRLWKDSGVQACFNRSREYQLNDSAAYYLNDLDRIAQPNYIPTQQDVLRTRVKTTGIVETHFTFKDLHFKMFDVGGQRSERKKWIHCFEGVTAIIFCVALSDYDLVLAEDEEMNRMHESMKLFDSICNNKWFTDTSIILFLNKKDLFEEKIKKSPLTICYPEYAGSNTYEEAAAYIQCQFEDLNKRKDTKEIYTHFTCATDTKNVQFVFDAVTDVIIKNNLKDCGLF
* hit, by the source's call; [ ] = remark or other dose. Unless noted, the call rests on the fitted dose curve; in most records, active means well fitted curve in the direction sought with a large enough effect; inconclusive means small, poorly fitted or top-dose-only effect, or another doubt; inactive means no such curve, though single readings can be large; an effect the other way counts as inactive or inconclusive. Unless noted, on the % scale 0 is the no-effect control and ±100 the full control effect; potency means the concentration at half of the fitted maximal effect.

Results for O=C(Nc1nc2ccc(SC(F)F)cc2s1)c1ccc(NS(=O)(=O)c2ccc(F)c(F)c2)cc1 ?
TRb-SRC2 inh: 14%; TR SRC2 fluor cs: -2%; Tau fluor cs: inconclusive; Tau FP inhib: 13µM*; Tau fibril ThT: inconclusive; GoLoco inh red: 6%

Results for CC(C)(C)c1ccc(C(=O)Nc2ccccc2C(=O)OCc2cc(=O)n3ccsc3n2)cc1 ?
TRb-SRC2 inh: -1%; TR SRC2 fluor cs: -1%; Tau fluor cs: -5%; Tau FP inhib: -3%; Tau fibril ThT: 11%

How did CCOC(=O)c1ccc(/C=C2/C=C(c3ccccc3)N(c3ccc(Cl)c(C(=O)O)c3)C2=O)cc1 do in these assays?
TRb-SRC2 inh: 6%; TR SRC2 fluor cs: -2%; Tau fluor cs: 8%; Tau FP inhib: -10%; Tau fibril ThT: 16µM*; GoLoco inh red: 123%

How did CCCCNC(=O)NS(=O)(=O)c1ccc(N)cc1 do in these assays?
TRb-SRC2 inh: 0%; TR SRC2 fluor cs: -1%; Tau fluor cs: -18%; Tau FP inhib: -13%; Tau fibril ThT: -10%; GoLoco inh red: 10%

Results for O=c1c(-c2ccc(O)cc2)coc2cc(O[C@@H]3O[C@H](CO)[C@@H](O)[C@H](O)[C@H]3O)cc(O)c12 ?
TRb-SRC2 inh: -6%; TR SRC2 fluor cs: 0%

What do the screens show for `C(=N\NC1=Nc2cccc3cccc1c23)/c1ccccc1`?
TRb-SRC2 inh: 4%; TR SRC2 fluor cs: 23%; Tau fluor cs: -23%; Tau FP inhib: 8%; Tau fibril ThT: 2µM*; GoLoco inh red: 105%

Results for CCOC(=O)c1c(-c2ccccc2)csc1NC(=O)/C(C#N)=C/c1ccc(O)c(OC)c1 ?
TRb-SRC2 inh: -2%; TR SRC2 fluor cs: -3%; Tau fluor cs: 13µM*[quencher]; Tau FP inhib: 17%; Tau fibril ThT: inconclusive; GoLoco inh red: 140%

How did CN1/C(=C\C=N\O)C(C)(C)c2ccccc21 do in these assays?
TRb-SRC2 inh: 2%; TR SRC2 fluor cs: 0%; Tau fluor cs: 1%; Tau FP inhib: -5%; Tau fibril ThT: inconclusive; GoLoco inh red: 17%

How did O=C(/C=C/c1c(Cl)cccc1Cl)n1cccn1 do in these assays?
TRb-SRC2 inh: -6%; TR SRC2 fluor cs: -2%; Tau fluor cs: -13%; Tau FP inhib: inconclusive; Tau fibril ThT: 10µM*; GoLoco inh red: -13%

How did Cc1ccc(C=Nc2ccccc2C(N)=O)o1 do in these assays?
TRb-SRC2 inh: -6%; TR SRC2 fluor cs: 2%; Tau fluor cs: -4%; Tau FP inhib: 4%; Tau fibril ThT: -15%; GoLoco inh red: 0%

Results for O=C1c2ccccc2C(=O)c2cc(S(=O)(=O)Nc3ccccc3)ccc21 ?
TRb-SRC2 inh: 4%; TR SRC2 fluor cs: -4%; Tau fluor cs: 14µM*[quencher]; Tau FP inhib: inconclusive; Tau fibril ThT: 22µM*; GoLoco inh red: 3%

What do the screens show for `COC(=O)c1cc2oc3ccccc3c2n1Cc1nc(-c2ccccc2C)oc1C`?
TRb-SRC2 inh: -11%; TR SRC2 fluor cs: 20µM*[quencher]; Tau fluor cs: -6%; Tau FP inhib: -5%; Tau fibril ThT: -4%

What do the screens show for `O=C(O)[C@H](C1NCCS1)N1Cc2ccccc2C1` (stereo partly drawn)?
GoLoco inh red: 3%[14.2 µM]

Results for COC(=O)c1ccccc1NC(=O)COC(=O)c1ccccc1N=Nc1ccc(N(C)C)cc1 ?
TRb-SRC2 inh: -4%; TR SRC2 fluor cs: -1%; Tau fluor cs: inconclusive; Tau FP inhib: 17%; Tau fibril ThT: 4.5µM*; GoLoco inh red: 1%

Results for Brc1cc(Oc2cc(Br)c(Br)c(Br)c2Br)c(Br)c(Br)c1Br ?
TRb-SRC2 inh: -4%[201 µM]; TR SRC2 fluor cs: 1%[201 µM]; GoLoco inh red: 16%

How did Oc1cc(-c2ccccc2)c2ccccc2c1 do in these assays?
TRb-SRC2 inh: 0%; TR SRC2 fluor cs: -1%; Tau fluor cs: inconclusive; Tau FP inhib: inconclusive; Tau fibril ThT: 14µM*; GoLoco inh red: 7%

How did CCOC(=O)c1c(-c2ccccc2)csc1NC(=O)/C(C#N)=C/c1ccc(OC)c(OC)c1 do in these assays?
TRb-SRC2 inh: 3%; TR SRC2 fluor cs: 0%; Tau fluor cs: -2%; Tau FP inhib: 8%; Tau fibril ThT: -7%; GoLoco inh red: 6%

Results for O=c1c2ccccc2sn1-c1ccccc1 ?
TRb-SRC2 inh: -11%; TR SRC2 fluor cs: -2%; Tau fluor cs: -30%; Tau FP inhib: inconclusive; Tau fibril ThT: 11µM*; GoLoco inh red: 18µM*

What do the screens show for `CCCN(CCC)C(=O)C1CCCN(S(=O)(=O)c2cc(Br)cc3c2N(C(=O)CC)CC3)C1` (stereo not drawn)?
TRb-SRC2 inh: 1%; TR SRC2 fluor cs: -30%; Tau fluor cs: -9%; Tau FP inhib: -1%; Tau fibril ThT: -12%

Results for Cc1nc(Nc2ccc(Cl)c(Cl)c2)sc1C(=O)Nc1ccccc1 ?
TRb-SRC2 inh: -4%[53 µM]; TR SRC2 fluor cs: -1%[53 µM]; Tau fluor cs: 11µM*[quencher]; Tau FP inhib: 5%; Tau fibril ThT: inconclusive; GoLoco inh red: -2%

Results for N=C1c2ccccc2CN1c1ccc(N2CCOCC2)c(S(=O)(=O)Nc2ccc(Cl)cc2)c1 ?
TRb-SRC2 inh: -4%; TR SRC2 fluor cs: 2%; Tau fluor cs: -26%; Tau FP inhib: inconclusive; Tau fibril ThT: 32µM*; GoLoco inh red: 2%

Results for CCCc1ccc(Oc2cn[nH]c2-c2ccc(O)c(C)c2O)cc1 ?
TRb-SRC2 inh: -4%; TR SRC2 fluor cs: -4%; Tau fluor cs: 14µM*[quencher]; Tau FP inhib: -6%; Tau fibril ThT: 25µM*; GoLoco inh red: 7%

How did CSc1nc(C)cc(C)c1C#N do in these assays?
TRb-SRC2 inh: -6%; TR SRC2 fluor cs: -3%; Tau fluor cs: -1%; Tau FP inhib: 1%; Tau fibril ThT: -14%; GoLoco inh red: 10%

How did CCN(CC)c1ccc(/C=N/Nc2cccc(C)c2)c(O)c1 do in these assays?
TRb-SRC2 inh: -5%; TR SRC2 fluor cs: 5%; Tau fluor cs: -23%; Tau FP inhib: 2%; Tau fibril ThT: inconclusive; GoLoco inh red: -2%

Results for O=C(N/N=C/c1cc(Cl)cc([N+](=O)[O-])c1O)NC12CC3CC(CC(C3)C1)C2 ?
TRb-SRC2 inh: 1%; TR SRC2 fluor cs: -3%; Tau fluor cs: inconclusive; Tau FP inhib: 3%; Tau fibril ThT: 13µM*; GoLoco inh red: -13%

From PubChem BioAssay
